The results in this text go back to PubChem BioAssay.

Values joined by “and” are separate entries in the source; they are usually repeats but may differ in a detail not shown here. Equal entries are not always repeated. Results filed as inconclusive are left out. Active and inactive are the calls of the source.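 Rule for the calls, unless noted: active = normalized viability below 100% at a tested concentration; inactive = the rest.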

The nature of assay [1]: JHH-DIPG-1 glioma cell viability, MIPE5.0 library, CellTiter-Glo luminescence, qHTS (AID 1347067; cut-off not given, nearly all actives have AC50 up to about 26 µM;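 note: cells exposed to compound for 48 hours before readout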). The settings on record: JHH-DIPG-1 glioma viability, CellTiter-Glo ATP luminescence.
A short description of assay [2]: growth inhibition of DIPG cells – cell-based, MIPE5.0 library, qHTS (AID 1347068; cut-off not given, nearly all actives have IC50 up to about 30 µM). The following applies: SU-DIPG-XXV viability. Background: qHTS replaces the single test concentration by a dilution series.
The nature of assay [3]: drug combination growth inhibition, ovarian cancer – cell-based, oncology-focused library, rucaparib conditional, profiling panel (AID 1508598). The following applies: patient-derived ovarian cancer cells, CellTiter-Glo viability, 144 h, stronger effect = lower value.
A short description of assay [4]: viability loss with induced miR-34 in A549 – imaging, A549 dox-inducible miR-34, nuclei and caspase counts, primary screen (AID 1347080;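 active = compounds whose cell count with miR-34 switched on is under 0.7 times the count with it off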). The following applies: A549 miR-34 inducible, Hoechst nuclei count, 48 h.
Assay [5] can be described thus: MELAS cybrid and Rieske KO viability enhancers – cell-based, MELAS cybrids, Rieske KO mouse fibroblasts, CellTiter-Glo, primary screen (AID 1508586;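 active = mean z-score across replicates of 1.96 or higher in either the MELAS or the Rieske mutant cell line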;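 note: z relative to plate mean and SD of compound and empty wells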). The settings on record: low glucose.
Assay [6] can be described thus: viability loss in pontine glioma line – cell-based, SU-DIPG-XIII, MIPE5.0, CellTiter-Glo, qHTS, dose response (AID 1347064; cut-off not given, nearly all actives have AC50 up to about 23 µM). The following applies: CellTiter-Glo ATP luminescence. (In general: In ATP-based viability assays light output follows the ATP content of the culture.)
Assay [7] in a line: viability loss in pontine glioma line – cell-based, SU-DIPG-XXV, MIPE5.0, CellTiter-Glo, qHTS, dose response (AID 1347065; cut-off not given, nearly all actives have AC50 up to about 26 µM;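 note: cells exposed to compound for 48 hours before ATP readout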). The settings on record: CellTiter-Glo ATP luminescence.
The nature of assay [8]: growth inhibition of DIPG cells – cell-based, MIPE4.0 library, CellTiter-Glo luminescence, qHTS (AID 1347066; cut-off not given, nearly all actives have AC50 up to about 30 µM;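 note: cells exposed to compound for 48 hours before readout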). The settings on record: SU-DIPG-VI viability, CellTiter-Glo ATP luminescence.
[9] abbreviates: stronger effect = lower value, cell number ratio, induced over uninduced.
[10] abbreviates: measured here: relative caspase fold change +Dox/-Dox.
[11] abbreviates: measured here: total cells with miR-34 induction, stronger effect = lower value.
Where [12] appears, read: measured here: total cells without miR-34 induction.

One may read the viability as a read-out of living cells in per cent, often relative to untreated cells. Broadly, the AC50 is the concentration giving half of the maximal activity seen.

For the compound `Cc1sc2c(c1C)C(c1ccc(Cl)cc1)=N[C@@H](CC(N)=O)c1nnc(C)n1-2`, the compound was classed as inactive in assay [1] and in assay [2]. Also, the viability in assay [3] (at 0.000305 µM, OCI-C5x cells, with rucaparib 10 µM, 100% = cells with rucaparib alone) was 106% (inactive); in assay [3] (at 0.000305 µM, OCI-C5x cells, without rucaparib) it was 111% (inactive); in assay [3] (at 0.000305 µM, OCI-P5x cells, with rucaparib 20 µM, 100% = cells with rucaparib alone) it was 89.8% (active); in assay [3] (at 0.000305 µM, OCI-P5x cells, without rucaparib), 93.2% (active); in assay [3] (at 0.00122 µM, OCI-C5x cells, with rucaparib 10 µM, 100% = cells with rucaparib alone), 111% (inactive); in assay [3] (at 0.00122 µM, OCI-C5x cells, without rucaparib) it was 124% (inactive). Also, the viability in assay [3] (at 0.00122 µM, OCI-P5x cells, with rucaparib 20 µM, 100% = cells with rucaparib alone) is 100% (inactive); in assay [3] (at 0.00122 µM, OCI-P5x cells, without rucaparib), 96.7% (active); in assay [3] (at 0.00488 µM, OCI-C5x cells, with rucaparib 10 µM, 100% = cells with rucaparib alone), 99.7% (active); in assay [3] (at 0.00488 µM, OCI-C5x cells, without rucaparib) it was 94.7% (active); in assay [3] (at 0.00488 µM, OCI-P5x cells, with rucaparib 20 µM, 100% = cells with rucaparib alone), 97.5% (active); in assay [3] (at 0.00488 µM, OCI-P5x cells, without rucaparib) it was 97.3% (active). Moreover, the viability is 64.4% (active) in assay [3] (at 0.0195 µM, OCI-C5x cells, with rucaparib 10 µM, 100% = cells with rucaparib alone); 66.5% (active) in assay [3] (at 0.0195 µM, OCI-C5x cells, without rucaparib); 82.4% (active) in assay [3] (at 0.0195 µM, OCI-P5x cells, with rucaparib 20 µM, 100% = cells with rucaparib alone); 90% (active) in assay [3] (at 0.0195 µM, OCI-P5x cells, without rucaparib); 38.4% (active) in assay [3] (at 0.0781 µM, OCI-C5x cells, with rucaparib 10 µM, 100% = cells with rucaparib alone); 48.1% (active) in assay [3] (at 0.0781 µM, OCI-C5x cells, without rucaparib). Further, the viability in assay [3] (at 0.0781 µM, OCI-P5x cells, with rucaparib 20 µM, 100% = cells with rucaparib alone) was 54.9% (active); in assay [3] (at 0.0781 µM, OCI-P5x cells, without rucaparib), 77.6% (active); in assay [3] (at 0.313 µM, OCI-C5x cells, with rucaparib 10 µM, 100% = cells with rucaparib alone), 20.3% (active); in assay [3] (at 0.313 µM, OCI-C5x cells, without rucaparib) it was 29.5% (active); in assay [3] (at 0.313 µM, OCI-P5x cells, with rucaparib 20 µM, 100% = cells with rucaparib alone) it was 31.5% (active); in assay [3] (at 0.313 µM, OCI-P5x cells, without rucaparib) it was 66.2% (active). In addition, the viability in assay [3] (at 1.25 µM, OCI-C5x cells, with rucaparib 10 µM, 100% = cells with rucaparib alone) is 16.4% (active); in assay [3] (at 1.25 µM, OCI-C5x cells, without rucaparib) it was 26.3% (active); in assay [3] (at 1.25 µM, OCI-P5x cells, with rucaparib 20 µM, 100% = cells with rucaparib alone), 24% (active); in assay [3] (at 1.25 µM, OCI-P5x cells, without rucaparib), 64.7% (active); in assay [3] (at 5 µM, OCI-C5x cells, with rucaparib 10 µM, 100% = cells with rucaparib alone), 14.7% (active); in assay [3] (at 5 µM, OCI-C5x cells, without rucaparib), 20.8% (active). Further, the viability in assay [3] (at 5 µM, OCI-P5x cells, with rucaparib 20 µM, 100% = cells with rucaparib alone) is 19% (active); in assay [3] (at 5 µM, OCI-P5x cells, without rucaparib), 56.3% (active).
With `Cc1sc2c(c1C)C(c1ccc(Cl)cc1)=NC(CC(=O)Nc1ccc(O)cc1)c1nnc(C)n1-2` (stereo unspecified), the compound was classed as inactive in assay [2]. The fold change in assay [4] (setting [9]) was 0.898 (inactive); in assay [4] (setting [10]), 0.692. Also, the cell count in assay [4] (setting [11]) came to 4940; in assay [4] (setting [12]), 5500. Moreover, the z-score is -0.542 (inactive) in assay [5] (MELAS cybrid survival, CellTiter-Glo 48 h, stronger effect = higher value) and -4.37 in assay [5] (Rieske KO mouse fibroblast survival, CellTiter-Glo 72 h).
In the case of `CCCCC/C=C\C/C=C\C/C=C\C/C=C\CCCC(=O)NC`, the results for the fold change in assay [4] (setting [9]) and in assay [4] (setting [10]) were 0.953 (inactive) and 2.18, respectively. Further, the cell count in assay [4] (setting [11]) amounted to 5880; in assay [4] (setting [12]) it was 6170.
For `C[C@@H](C1CC[C@@]2(O)C3=CC(=O)[C@@H]4C[C@@H](O)[C@@H](O)C[C@]4(C)[C@H]3CC[C@]12C)[C@H](O)CCC(C)(C)O` (stereo partly specified), the call in assay [6], in assay [7] and in assay [1] was inactive.
With `C[C@H](Nc1ncnc2nc[nH]c12)c1nc2ccc(F)cc2c(=O)n1-c1ccccc1`, in assay [7], the AC50 was 14.8 µM (active). Further, in assay [2], the outcome was inactive.
Turning to `CCCCC/C=C\C/C=C\C/C=C\C/C=C\CCCC(=O)NCC(O)CC(=O)O` (stereo unspecified), the fold change in assay [4] (setting [9]) is 1.07 (inactive); in assay [4] (setting [10]) it was 1.27. The cell count is 5440 in assay [4] (setting [11]) and 5070 in assay [4] (setting [12]).
Taken in the same sequence, the figures for `C[C@H](CCC(=O)O)C[C@H](C)C[C@H](C)C(=O)/C=C(\O)[C@H](C)C[C@H](C)C/C=C/[C@@H](C)[C@@H](O)[C@@H](C)[C@@H](O)C[C@@H]1CC[C@@](C)([C@H]2CC[C@@](C)([C@@H](C)O)O2)O1` were 0.679 (active), 0.922, 621 and 914.
Taken in the same sequence, the figures for `CCCN(CCCN)N(O)N=O` were 1.05 (inactive), 0.825, 5850 and 5540.
With `C[C@H]1[C@@H](C(=O)C[C@H]2O[C@@H]3O[C@]4(C)CC[C@H]5[C@H](C)CC[C@@H]([C@H]2C)[C@@]35OO4)O[C@@H]2O[C@]3(C)CC[C@H]4[C@H](C)CC[C@@H]1[C@@]24OO3`, the call in assay [8] was inactive.
For the compound `CCCCC/C=C\C/C=C\C/C=C\C/C=C\CCCC(=O)Nc1ccc2c(C)cc(=O)oc2c1`, the figures for the fold change in assay [4] (setting [9]) and in assay [4] (setting [10]) were 0.937 (inactive) and 0.94, respectively. Besides, the cell count amounted to 5170 in assay [4] (setting [11]) and 5510 in assay [4] (setting [12]).
As to `Cc1cc(C(C#N)c2ccc(Cl)cc2)c(Cl)cc1NC(=O)c1cc(I)cc(I)c1O` (stereo unspecified), the fold change was 0.964 (inactive) and 0.906 (inactive) and 0.861 (inactive) in assay [4] (setting [9]); 0.325 and 0.48 and 1.33 in assay [4] (setting [10]). In addition, the cell count is 8250 and 7900 and 8930 in assay [4] (setting [11]); 8560 and 8730 and 10400 in assay [4] (setting [12]).
